# Source: paper PMC7819943, “Rice protein-binding microarrays: a tool to detect cis-acting elements near promoter regions in rice”
# The full ranking holds about 68,000 sequences; the median of “fluorescence intensity (a.u.)” is about 9,100, and the highest 2% start at about 16,000. This excerpt belongs to a sample that is enriched for the highest values.
# Target: OsWRKY34 (Oryza sativa, UniProt Q0JBA9 1-250)
# Experiment: protein-binding microarray (RPBM); PBS, 2% BSA, 51.3 ng/ul salmon testes DNA, 50 uM zinc acetate, 200 nM TF, 25 C, 1 h; high values mean tight binding
# Conditions: protein: recombinant; tags: N-terminal polyhistidine and DsRed monomer fusion (pET32a); label: CyDye5-dUTP incorporated in the synthesized complementary strand; 3' TTTTT single-stranded linker to array surface; dsDNA, one strand shown
# How it was run: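 The binding signal is fluorescence intensity per array feature (arbitrary units). Readings came from an Axon 4000B scanner after a washed, 2% BSA-blocked, double-stranded custom Agilent array had been incubated for 1 h at 25 °C with 200 nM protein and 50 µM zinc acetate. The protein was a Ni–NTA-purified transcription factor fused N-terminally to polyhistidine and DsRed, expressed in E. coli BL21-CodonPlus.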
# Sequence of OsWRKY34 (Q0JBA9 entry or part of it): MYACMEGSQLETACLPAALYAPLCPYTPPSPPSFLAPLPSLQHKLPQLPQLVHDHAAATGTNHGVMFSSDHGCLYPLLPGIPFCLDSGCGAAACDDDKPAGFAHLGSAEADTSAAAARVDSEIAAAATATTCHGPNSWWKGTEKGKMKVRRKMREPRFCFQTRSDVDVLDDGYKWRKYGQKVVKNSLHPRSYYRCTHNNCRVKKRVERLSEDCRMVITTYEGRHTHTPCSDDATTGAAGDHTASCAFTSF
row,Sequence,binding signal
1,CCCTGGCAAATGTTCTTTCTCCTCTATTTTCCATCTCCAACGGAGTCACCTAGTGCAG,9120 fluorescence intensity (a.u.)
2,ATTATGCATTTATTTTATTTGAAACTTTAATGCTTTTTTTCGGAGTCACCTAGTGCAG,8110 fluorescence intensity (a.u.)
3,TAATTTTTATAGGCCTGTTCATATTTTCTACCGTTGATTTCGGAGTCACCTAGTGCAG,10300 fluorescence intensity (a.u.)
4,TTTCAAAATATTTGACTCCGTTGATTTTTTTAGCACATGTCGGAGTCACCTAGTGCAG,9070 fluorescence intensity (a.u.)
5,GCGCCGACTGCCCGTCCGCCCCGTTGCTGCTGTGCGCACTCGGAGTCACCTAGTGCAG,8290 fluorescence intensity (a.u.)
6,TTGGTTCGGTTTTTTCTGCCCGCGTCGGTTTTTGTCTCACCGGAGTCACCTAGTGCAG,20100 fluorescence intensity (a.u.)
7,GCAAGGTGTACCCGCAGTTCTCACGGTTACCACCATTTTCCGGAGTCACCTAGTGCAG,8430 fluorescence intensity (a.u.)
8,GATGGCTTCGATTTGCTGTGTTACTTCTTTTTTCTAGTTTCGGAGTCACCTAGTGCAG,16900 fluorescence intensity (a.u.)
9,CTGGCACTTGGCACTTGGTTAATTCCACTCACTCATCACTCGGAGTCACCTAGTGCAG,8260 fluorescence intensity (a.u.)
10,TTGTTGGGTGGGGACGTGGGGTGGGGTTCATGGAGTGGTTCGGAGTCACCTAGTGCAG,24800 fluorescence intensity (a.u.)
11,CCTCCGCTCCTAAATATTTGACACCGCTGACTTTTTAAAACGGAGTCACCTAGTGCAG,11100 fluorescence intensity (a.u.)
12,AGGTGTAATAGTATTTTGTTGTCTAATTGGTTTTGATTGTCGGAGTCACCTAGTGCAG,11400 fluorescence intensity (a.u.)
13,TTTTTGGGTGGGAGTTGTATTTTTTTAACATGTGGGAAAACGGAGTCACCTAGTGCAG,21300 fluorescence intensity (a.u.)
14,ATTTCGGATTTGTATGTATTGTGTTTTTTTAAAAAAAATTCGGAGTCACCTAGTGCAG,9880 fluorescence intensity (a.u.)
15,CCATCATATTTGACTATTTTCAGGTGTTAGTTTGGACGATCGGAGTCACCTAGTGCAG,9210 fluorescence intensity (a.u.)
16,TTTTCTTTTTCAATGTATGATTCTGTTGACTTTTCAGATACGGAGTCACCTAGTGCAG,11600 fluorescence intensity (a.u.)
17,CTGCGTTTATTTGGGTTTATTTGGGGCTGAGAGAGTACATCGGAGTCACCTAGTGCAG,13800 fluorescence intensity (a.u.)
18,TTTCTGTTTAACGTCAACCCGGCTGTTTTCGCCCGGTCAACGGAGTCACCTAGTGCAG,9040 fluorescence intensity (a.u.)
19,ATTACCCTAATCATCATTCATTCATGTATAGCTCATCCTACGGAGTCACCTAGTGCAG,8810 fluorescence intensity (a.u.)
20,CCACCAGCGATTTGGCCCGATCTCATCCCACCAGCGATTTCGGAGTCACCTAGTGCAG,8430 fluorescence intensity (a.u.)
21,GCCTATTTTTTCGTACGGAGTTGGCTTGTAGTAGTTGCATCGGAGTCACCTAGTGCAG,8950 fluorescence intensity (a.u.)

row,Sequence,binding signal
1,TAAACTCGTCTTATCCGCATGATTGTTGACTATAGTATGTCGGAGTCACCTAGTGCAG,9300 fluorescence intensity (a.u.)
2,TTGTCCTCAGCCGGCAGTGTAGGTTCCGGGAGGGCGGGGTCGGAGTCACCTAGTGCAG,19300 fluorescence intensity (a.u.)
3,CAAGTCACGTATAAAATATTAATCATGTTTTATCATCTAACGGAGTCACCTAGTGCAG,8050 fluorescence intensity (a.u.)
4,CAAATTACTACTACCTCCGTCCCAAAATAATTGCATTTCTCGGAGTCACCTAGTGCAG,8950 fluorescence intensity (a.u.)
5,ATTTTGCATGGGGCATGTGTGAAGTGTCCTACTAAATTTTCGGAGTCACCTAGTGCAG,9350 fluorescence intensity (a.u.)
6,AGAGGAGAGGAGGGTTCAGATGTGGTGGGTCTATATAGCGCGGAGTCACCTAGTGCAG,9610 fluorescence intensity (a.u.)
7,ATAGTCATTTATTTTGTGCTCTCGTATTTTTTTTCTGTTTCGGAGTCACCTAGTGCAG,9540 fluorescence intensity (a.u.)
8,TGTTTGGTTGGGATACATGGGAATTTTGGTAGGATGGGGACGGAGTCACCTAGTGCAG,12700 fluorescence intensity (a.u.)
9,TTGATTTCGTTGGGGTTTGCGTTGCGTGCGGAGGACGGGGCGGAGTCACCTAGTGCAG,15200 fluorescence intensity (a.u.)
10,CATCCAACCATCACACACAGTTAGCATATCAGTAGTCGTTCGGAGTCACCTAGTGCAG,8210 fluorescence intensity (a.u.)
11,CGCCCAAGCTAGCTAGTGGCCATTATCCCATGGATATTTCCGGAGTCACCTAGTGCAG,8280 fluorescence intensity (a.u.)
12,ATATTTGACGCCGTTGACTTTTTTAAACATGTTTGACCGTCGGAGTCACCTAGTGCAG,44400 fluorescence intensity (a.u.)
13,ACCATTGTCGCATGCTCACATCCCATCTTTTCCAAAGGGACGGAGTCACCTAGTGCAG,10300 fluorescence intensity (a.u.)
14,AACTACAACTATCTTGTTTTTATTTACACGCTTTTCAAACCGGAGTCACCTAGTGCAG,8620 fluorescence intensity (a.u.)
15,CTATGAAGTTAAAAATACGCTCATCAGAAAGGATATATTTCGGAGTCACCTAGTGCAG,57200 fluorescence intensity (a.u.)
16,TAATGGAAAAAATTGTTTAAAAAAGGTCAAATAGTAAAAACGGAGTCACCTAGTGCAG,58800 fluorescence intensity (a.u.)
17,ATACTTAATTAATCATTCGCTAATGGACCACTCTGTTTTCCGGAGTCACCTAGTGCAG,8430 fluorescence intensity (a.u.)
18,TTTTGTCATTGTCAAATTTTGATAAGTTTGTCAAAATTTTCGGAGTCACCTAGTGCAG,9080 fluorescence intensity (a.u.)
19,GCATATGGGGATTCTGGGATTTTGGTTTACAGTCTACATTCGGAGTCACCTAGTGCAG,8100 fluorescence intensity (a.u.)
20,CTTTCTTCTGTGTGGTGGGTTTTAGCCGGTTTCTCGCAATCGGAGTCACCTAGTGCAG,18400 fluorescence intensity (a.u.)
21,TTTGCAGGTTTCGTTTGCATTTGCGGGGCGGGCATATATGCGGAGTCACCTAGTGCAG,21600 fluorescence intensity (a.u.)

row,Sequence,binding signal
1,CGGTAGGCGTACGTGGAGACCGGTGGAATTCGTCAAAACCCGGAGTCACCTAGTGCAG,55000 fluorescence intensity (a.u.)
2,GATTGGTTGTTTGTTCTGTTTTGGACATGCTTGTTAATTACGGAGTCACCTAGTGCAG,17100 fluorescence intensity (a.u.)
3,ATGCTCGATCACATGCTTAATTCTTAGCTTTGTCCTAGTTCGGAGTCACCTAGTGCAG,8230 fluorescence intensity (a.u.)
4,AGGGTGAACAGAAGAAGATGAATCTAACGGGTGGGTCTCACGGAGTCACCTAGTGCAG,10800 fluorescence intensity (a.u.)
5,GGAGAGATGCCATGCCGCGCTATGTTGTTCAACTTCAAACCGGAGTCACCTAGTGCAG,8400 fluorescence intensity (a.u.)
6,TCGCCGTTCGCTGGTATATGCCGTTGTCTTGGAATCATCTCGGAGTCACCTAGTGCAG,11100 fluorescence intensity (a.u.)
7,CAGGCGACCACCTCCAGCTCCGCGCCATCTCCATGTCATCCGGAGTCACCTAGTGCAG,10800 fluorescence intensity (a.u.)
8,TTCACCCCGCTGCTCCGACGTCCTAGCCATCGCCGCCGCCCGGAGTCACCTAGTGCAG,8600 fluorescence intensity (a.u.)
9,TACATCCGTTTCCGTTTCGTTCTGTTCTGTTCTGTTGTTTCGGAGTCACCTAGTGCAG,29200 fluorescence intensity (a.u.)
10,ACTTTCCTACACACAAACTTTCAACTTTTTCATCACATCGCGGAGTCACCTAGTGCAG,8900 fluorescence intensity (a.u.)
11,GAAGAGCCGGCTCGTTCCTCTCCTTCCCGTTCACATTTCACGGAGTCACCTAGTGCAG,8260 fluorescence intensity (a.u.)
12,TATTTGGTTTTGTAGGGGTTGGTTTGGGAAAATTGGAAAGCGGAGTCACCTAGTGCAG,16400 fluorescence intensity (a.u.)
13,GGGCGGGTTTGGATTTTTATTTGGTTTTCCTATGGAGTCCCGGAGTCACCTAGTGCAG,17800 fluorescence intensity (a.u.)
14,GGTAGGATTGTACTTTTTTTTTTTTTGGGACGGAGGGGTACGGAGTCACCTAGTGCAG,10100 fluorescence intensity (a.u.)
15,CACACGCACGCTTCTCACGTACATATCGATCGCAAATATCCGGAGTCACCTAGTGCAG,8490 fluorescence intensity (a.u.)
16,GCGGATTTCCTTTCTAAACGTGCCAACGATGTGTTCTTGTCGGAGTCACCTAGTGCAG,8250 fluorescence intensity (a.u.)
17,AGAGATCGGGGTTTGGTTTTTTGGAGGGGAGAGCGGAGTGCGGAGTCACCTAGTGCAG,10200 fluorescence intensity (a.u.)
18,ATGATCATAGCCATTTTTCCTCGCTTTAAATATTTGCTACCGGAGTCACCTAGTGCAG,8490 fluorescence intensity (a.u.)
19,GAGAGTAAGGATCAGGAGGAGGTGGAGGAGGAGGAGGATGCGGAGTCACCTAGTGCAG,8300 fluorescence intensity (a.u.)
20,TTCTGAATGTGATTGAATTAATTGGACTTGCGTTGACCTTCGGAGTCACCTAGTGCAG,11700 fluorescence intensity (a.u.)
